{
  "source": "PubChem BioAssay AID434973",
  "about": "(Sanford-Burnham Center for Chemical Genomics, 2010)",
  "note": "About 4,900 (1.5%) of roughly 330,000 compounds were called active. Only a selection was taken, and actives are over-represented in it overall. Unmarked numbers belong to inactive results.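 Rule for the calls: active = inhibition above about 50% at the single test dose (limit read from the data); inactive = the rest.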 Non-standard residues stand in square brackets, D forms with d. Residues, ends and D or L forms follow the SMILES beside them. ξ: configuration not given here. *: point of attachment. Cbz = O=C(OCc1ccccc1)*; ξL = CC(C)CC(N)C(=O)O; ξP = O=C(O)C1CCCN1",
  "data": [
    {"biological_target": "Sentrin-specific protease 7 (Homo sapiens) (UniProt Q9BQF6)", "test": "SENP7 protease inhibitors, primary screen, biochemical, luminescence, uHTS (AID 434973);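 note: plate controls were DMSO with enzyme for no effect and no enzyme buffer wells for full effect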", "settings": "recombinant SENP7, Z-RLRGG-aminoluciferin luminescence, 40 min; at 5 µM; stronger effect = higher value", "values": [
      {"smiles": "COc1ccccc1N1CCN(C(=O)C(=O)N/N=C/c2ccccc2F)CC1", "inhibition": "-1.74%"},
      {"smiles": "COc1ccccc1OCc1nc2ccccc2s1", "inhibition": "97.3% (active)"},
      {"smiles": "COc1ccc(-n2cnnc2SCC(=O)Nc2cccc([N+](=O)[O-])c2)cc1", "inhibition": "-4.85%"},
      {"smiles": "CNC(=O)c1c(NC(NC(=O)c2ccco2)C(=O)c2ccc(Cl)cc2)sc2c1CCCC2", "note": "(centres undefined)", "inhibition": "3.25%"},
      {"smiles": "Clc1ccc(Nc2nc(-c3cccs3)cs2)nc1", "inhibition": "11%"},
      {"smiles": "Cc1nn(C)cc1C(=O)c1ccccc1", "inhibition": "7.95%"},
      {"smiles": "CC(=O)Nc1ccc(NC(=O)CSc2nnc(COc3ccccc3C)n2CC2CCCO2)cc1", "note": "(centres undefined)", "inhibition": "5.76%"},
      {"smiles": "O=C(Nc1nc2ccc([N+](=O)[O-])cc2s1)c1ccncc1", "inhibition": "85.8% (active)"},
      {"smiles": "CCCCC/C=C/C1=CC(=O)C[C@H](c2ccc(Cl)cc2)C1", "inhibition": "2.82%"},
      {"smiles": "Cc1ccc(NC(=O)c2ccccn2)cc1S(=O)(=O)N1CCOCC1", "inhibition": "-1.52%"},
      {"smiles": "CC[C@]12c3[nH]c4cc(CCC(=O)N(C)C)ccc4c3CCN1C(=O)[C@@H](CC(=O)NCCCn1ccnc1)C[C@@H]2C(=O)N1CCN(C(=O)C2CC2)CC1", "inhibition": "-1.68%"},
      {"smiles": "Cc1ccnc(N2C(=O)c3ccc([N+](=O)[O-])cc3C2=O)c1", "inhibition": "-0.103%"},
      {"smiles": "O=C(O)CCCN1C(=O)c2ccccc2Sc2ncccc21", "inhibition": "-1.32%"},
      {"smiles": "O=c1[nH]c(CCl)nc2cc(-c3ccc(Cl)cc3)sc12", "inhibition": "63.1% (active)"},
      {"smiles": "COC(=O)c1oc2ccc(Br)cc2c1NC(C)=O", "inhibition": "-6.53%"},
      {"smiles": "COc1ccc2c(CC(=O)OCC(=O)Nc3ccccc3[N+](=O)[O-])coc2c1", "inhibition": "-12%"},
      {"smiles": "CC(C)CC(NC(=O)C1CCCN1C(=O)[C@@H](C)NC(=O)OCc1ccccc1)C(=O)NCC(N)=O", "note": "(some centres undefined) (Cbz-[dA][ξP][ξL]G-NH2)", "inhibition": "8.74%"},
      {"smiles": "CC(C)n1cnc2c(NCc3ccccc3)cc(OCC3CCN(C)CC3)cc21", "inhibition": "52.7% (active)"},
      {"smiles": "Cc1ccc(-c2cn(S(=O)(=O)c3cccc([N+](=O)[O-])c3)nc2N)cc1", "inhibition": "1.39%"},
      {"smiles": "CSc1nc(C)nc(C2CC2)c1C#N", "inhibition": "-2.65%"},
      {"smiles": "COc1ccc(/C=C2\\SC(=S)N(CC(=O)NNC(=O)c3ccncc3)C2=O)cc1", "inhibition": "5.57%"},
      {"smiles": "COCC1CCN(C(=O)C2CCC(=O)N(Cc3cccc(C(F)(F)F)c3)C2)CC1", "note": "(centres undefined)", "inhibition": "9.9%"},
      {"smiles": "CCOc1ccc2nc(C(=O)N3CCCC(C)C3)sc2c1", "note": "(centres undefined)", "inhibition": "67.4% (active)"},
      {"smiles": "O=c1oc2cc(O)ccc2cc1-c1ccc(F)cc1", "inhibition": "100% (active)"},
      {"smiles": "Cc1ccn(C(CC(=O)c2ccc(Br)cc2)C(=O)O)n1", "note": "(centres undefined)", "inhibition": "4.97%"},
      {"smiles": "CCC(=O)NC(Nc1cc(C)ccn1)(C(F)(F)F)C(F)(F)F", "inhibition": "98.5% (active)"},
      {"smiles": "CCCCCCCCOC1OC(CO)C(O)C(O)C1NC(C)=O", "note": "(centres undefined)", "inhibition": "-1.17%"},
      {"smiles": "Cc1cc(=O)oc2c(C)c(OCC(=O)NCCc3ccc(S(N)(=O)=O)cc3)ccc12", "inhibition": "7.75%"},
      {"smiles": "CCc1ccc(OCC(O)CN2CCN(CCO)CC2)cc1", "note": "(centres undefined)", "inhibition": "7.06%"},
      {"smiles": "O=S(=O)(NCCCc1ccccc1)c1ccc(Br)cc1", "inhibition": "5.53%"},
      {"smiles": "COC(=O)c1nn(-c2cccc(Cl)c2)ccc1=O", "inhibition": "3.97%"},
      {"smiles": "CC(C)NC(=O)c1ccc(Sc2ccccc2)c([N+](=O)[O-])c1", "inhibition": "4.52%"},
      {"smiles": "CC12CN(Cc3ccccc3)CC(C)(CN(Cc3ccccc3)C1)C2=NO", "inhibition": "-9.93%"},
      {"smiles": "O=C(O)c1ccc(/C=N/Nc2nc(N3CCCCC3)nc(N3CCCCC3)n2)cc1", "inhibition": "-3.32%"},
      {"smiles": "COc1cc(S(=O)(=O)N2CCN=C2c2ccccc2)ccc1Cl", "inhibition": "-10%"},
      {"smiles": "CC(=O)Nc1cccc(C(=O)OCC(=O)c2ccc3c(c2)OCO3)c1", "inhibition": "81.4% (active)"},
      {"smiles": "COc1cccc(NC(=O)CCNS(=O)(=O)c2ccc3c(c2)oc(=O)n3C)c1", "inhibition": "7.4%"},
      {"smiles": "CCOc1cc(NC(=O)CCl)c(OCC)cc1NC(C)=O", "inhibition": "5.15%"},
      {"smiles": "CCOC(=O)c1cnc2c(c(C)nn2CC)c1Cl", "inhibition": "-8.37%"},
      {"smiles": "Clc1ccc2nc(CSc3ccccc3)cn2c1", "inhibition": "66.1% (active)"},
      {"smiles": "COc1ccc(N2CCN(C(=O)c3ccc4c(Cl)c5c(nc4c3)CCCC5)CC2)cc1", "inhibition": "-4.91%"},
      {"smiles": "C=CCN(c1ccc(C(=O)Nc2cc(C)cc(C)c2)cc1)S(C)(=O)=O", "inhibition": "6.36%"},
      {"smiles": "Cc1noc(C)c1S(=O)(=O)N(C)C[C@H]1Oc2ccc(NC(=O)C3CC3)cc2C(=O)N([C@H](C)CO)C[C@@H]1C", "inhibition": "-0.149%"},
      {"smiles": "CC(C)(C)NC(=O)NCc1ccco1", "inhibition": "-4.67%"},
      {"smiles": "COc1cc(NC(=O)c2cc([N+](=O)[O-])ccc2Br)ccc1NC(=O)c1ccco1", "inhibition": "-5.49%"},
      {"smiles": "COc1cc(NC(=O)CCS(=O)(=O)c2ccc3c(c2)oc(=O)n3C)cc(OC)c1", "inhibition": "1.53%"},
      {"smiles": "COC(=O)C(C)N=Cc1ccccc1", "note": "(centres undefined)", "inhibition": "-4.82%"},
      {"smiles": "O=C(O)c1ccc(N=NN2CCOCC2)cc1", "inhibition": "-2.47%"},
      {"smiles": "O=C(c1ccc(F)cc1)n1c(=S)nc2ccccn21", "inhibition": "96.3% (active)"},
      {"smiles": "O=C(Nc1cccc2ccccc12)c1onc2c1CCCC2", "inhibition": "64.8% (active)"},
      {"smiles": "COc1ccc(NC(=O)c2sccc2SCC#N)cc1", "inhibition": "7.98%"},
      {"smiles": "COc1ccc(/C=C2\\SC(=S)N(CCC(=O)Nc3cccc(C(=O)O)c3)C2=O)cc1OC", "inhibition": "-3.5%"},
      {"smiles": "CCC1(CC)NC(=O)N(Cc2nc3ccccc3s2)C1=O", "inhibition": "-4.41%"},
      {"smiles": "O=C(Cc1ccc(S(=O)(=O)N2CCOCC2)s1)N1CCN(c2ccc(C(F)(F)F)cc2[N+](=O)[O-])CC1", "inhibition": "-8%"},
      {"smiles": "N/C(=N\\OC(=O)/C=C/c1ccccc1)c1ccc(Br)cc1", "inhibition": "9.06%"},
      {"smiles": "O=C(c1cnn(-c2ccc(Cl)cc2)c1)c1ccccc1O", "inhibition": "93.1% (active)"},
      {"smiles": "O=C(Nc1cccc(-c2nnc(-c3ccccc3)o2)c1)C1CCCO1", "note": "(centres undefined)", "inhibition": "1.95%"},
      {"smiles": "C/C(=N\\NC(=O)CC(C)C)c1c(C(F)(F)F)[nH]n(-c2nc3ccccc3s2)c1=O", "inhibition": "98.7% (active)"},
      {"smiles": "COC(=O)Cc1ccc(OC(=O)C2CCN(S(=O)(=O)c3ccc(OC)c(OC)c3)CC2)cc1", "inhibition": "-4.03%"},
      {"smiles": "COc1ccc(CNC(=O)Cc2ccc(-c3ccccc3)cc2)cc1OC", "inhibition": "-4.04%"},
      {"smiles": "Oc1ccccc1-c1cc(-c2ccc(Cl)cc2)n[nH]1", "inhibition": "92% (active)"},
      {"smiles": "O=C(c1ccc2nc(N3CCOCC3)sc2c1)N1CCN(c2ccc(Cl)cc2)CC1", "inhibition": "0.5%"},
      {"smiles": "COC(=O)c1sccc1NS(=O)(=O)c1ccc(F)cc1F", "inhibition": "6.45%"},
      {"smiles": "O=C(Cc1csc(Nc2nc(=S)[nH]c3ccccc23)n1)NCCCN1CCN(c2cccc(Cl)c2)CC1", "inhibition": "6.52%"},
      {"smiles": "O=C(OCc1ccccc1F)c1ccc2c(c1)OCCO2", "inhibition": "84.2% (active)"},
      {"smiles": "Cc1ccc(C(=O)N/C(=C/c2cccnc2)C(=O)O)cc1", "inhibition": "-9.12%"},
      {"smiles": "O=C(OCC(=O)N1CCCC1)c1ccco1", "inhibition": "-6.82%"},
      {"smiles": "O=[N+]([O-])c1ccc(N/N=C2/CCCCC2c2ccccn2)c([N+](=O)[O-])c1", "note": "(centres undefined)", "inhibition": "-1.83%"},
      {"smiles": "CCC(C)Cn1c(O)cc2nn(-c3nc4ccccc4s3)c(=O)c-2c1C", "note": "(centres undefined)", "inhibition": "8.83%"},
      {"smiles": "CCOC(=O)c1sc(NC(=O)c2ccncc2)nc1C", "inhibition": "91.1% (active)"},
      {"smiles": "CCCCNC(=O)OC(C)CNC(=O)OC", "note": "(centres undefined)", "inhibition": "-1.91%"},
      {"smiles": "Cc1occc1C(=O)Nc1cccc(Cn2cccn2)c1", "inhibition": "8.79%"},
      {"smiles": "CCOC(=O)c1cc(S(=O)(=O)NCCc2ccc(OC)c(OC)c2)cn1C", "inhibition": "7.17%"},
      {"smiles": "Cc1nc2ccccc2c(-c2ccccc2)c1C(=O)c1ccccc1", "inhibition": "-0.427%"},
      {"smiles": "COc1ccc(CCNC(=O)C(=O)NCC2CCNCC2)cc1OC", "inhibition": "2.84%"},
      {"smiles": "COc1cc(Cl)c(C)cc1NC(=O)CN1CCCCCC1", "inhibition": "7.89%"},
      {"smiles": "CCCc1ccc(OCCNC(=O)c2ccccc2Br)cc1", "inhibition": "-1.05%"},
      {"smiles": "COc1ccccc1N(CC(=O)Nc1ccccc1C(=O)N1CCCC1)S(C)(=O)=O", "inhibition": "5.42%"},
      {"smiles": "Cc1cccc(NC(=O)c2ccc3nsnc3c2)c1C", "inhibition": "2.56%"},
      {"smiles": "O=S(=O)(NCc1ccccc1Br)c1ccccc1Br", "inhibition": "2.03%"},
      {"smiles": "COc1ccc(S(=O)(=O)N2CCN(C(=O)c3cc(C)oc3C)CC2)cc1", "inhibition": "3.33%"},
      {"smiles": "CCCc1cc(C(=O)Nc2ccc(Cl)cn2)cs1", "inhibition": "76.6% (active)"},
      {"smiles": "COc1ccc(-n2nnnc2SCC(=O)c2ccc(OC)c(OC)c2)cc1", "inhibition": "3.65%"},
      {"smiles": "CCC1C=C(c2ccccc2)C=CN=C1N(CC)CC", "note": "(centres undefined)", "inhibition": "2.68%"},
      {"smiles": "Cc1ccc(CN2CCN(Cc3ccccc3-c3ccco3)CC2CCO)o1", "note": "(centres undefined)", "inhibition": "4.02%"},
      {"smiles": "Cc1nc(N2CCCCC2)sc1C=O", "inhibition": "11.3%"},
      {"smiles": "Cc1ccc(CN2CCN(c3ncccn3)CC2)c(C)c1", "inhibition": "-3.53%"},
      {"smiles": "Cc1cccc(S(=O)(=O)N2CN(CC3CCCO3)c3nc4ccccc4nc32)c1", "note": "(centres undefined)", "inhibition": "-0.481%"},
      {"smiles": "CC(C)c1ccc(C(=O)OC2CCOC2=O)cc1", "note": "(centres undefined)", "inhibition": "5.83%"},
      {"smiles": "c1ccc2[nH]c(-c3nc4ccccc4[nH]3)nc2c1", "inhibition": "99.5% (active)"},
      {"smiles": "CCN1CCN(c2nc(Nc3cccc(F)c3)nc(N)c2[N+](=O)[O-])CC1", "inhibition": "-8.75%"},
      {"smiles": "CCCc1nc2ccccc2c(=O)n1/N=C/c1ccc(O)c(O)c1", "inhibition": "-1.91%"},
      {"smiles": "O=C(CCNC(=O)C1CCN(S(=O)(=O)c2ccccc2)CC1)NC1CC1", "inhibition": "-2.25%"},
      {"smiles": "COCCN1CCn2c(nc3cc(NS(C)(=O)=O)ccc32)C1", "inhibition": "3.45%"}
    ]}
  ]
}
